Results from PubChem BioAssay (NCATS).
Inconclusive results are not listed. The source made the active and inactive calls. Unless noted, the call rests on the fitted dose curve; in most records, active means well fitted curve in the direction sought with a large enough effect; inconclusive means small, poorly fitted or top-dose-only effect, or another doubt; inactive means no such curve, though single readings can be large; an effect the other way counts as inactive or inconclusive.

Assays:
[1] = NS1 protein of Zika virus - qHTS assay to identify small molecule inhibitors in human HEK 293 cells (AID 1347053); further: series mostly up to about 46 µM; nearly all actives have a fitted effect of over 55% in size
In short: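 In this cell-based screen, HEK 293 cultures received compound for one hour before Zika MR766 at MOI = 0.5. NS1 was quantified 24 hours later by TR-FRET, normalized to virus-free wells and infected wells.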

[2] = qHTS for Inhibitors of the Functional Ribonucleoprotein Complex (vRNP) of Lassa (LASV) Arenavirus: LASV Primary Screen - GLuc reporter signal (AID 1347082; calls by dose curve; tested in HEK293 reporter line; further: series mostly up to about 57 µM; nearly all actives have a fitted effect of over 60% in size)
[3] = qHTS for Inhibitors of the Functional Ribonucleoprotein Complex (vRNP) of Lassa (LASV) Arenavirus: Viability assay - alamar blue signal for LASV Primary Screen (AID 1347083; calls by dose curve; tested in HEK293 reporter line; further: series mostly up to about 57 µM; nearly all actives have a fitted effect of over 80% in size)
[4] = qHTS for Inhibitors of the Functional Ribonucleoprotein Complex (vRNP) of Lymphocytic Choriomeningitis Arenaviruses (LCMV): Viability assay - alamar blue signal for LCMV Primary Screen (AID 1347085; calls by dose curve; tested in HEK293 reporter line; further: series mostly up to about 57 µM; nearly all actives have a fitted effect of over 80% in size)
[5] = target: Nucleoprotein (Lymphocytic choriomeningitis virus (strain Armstrong)) (UniProt P09992); test: qHTS for Inhibitors of the Functional Ribonucleoprotein Complex (vRNP) of Lymphocytic Choriomeningitis Arenaviruses (LCMV): LCMV Primary Screen - GLuc reporter signal (AID 1347086; calls by dose curve; further: series mostly up to about 57 µM; nearly all actives have a fitted effect of over 70% in size)
[6] = qHTS of pediatric cancer cell lines to identify multiple opportunities for drug repurposing: Primary screen for TC32 cells (AID 1347089); further: nearly all actives have a fitted effect of over 60% in size
In short: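 Measured quantity: luminescence from CellTiter-Glo, reflecting metabolically active TC32 cells following 48 h of compound. Curves came straight from multi-point titrations, with 8 or 11 points in primary and 11 in confirmatory screening.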

[7] = qHTS of pediatric cancer cell lines to identify multiple opportunities for drug repurposing: Primary screen for DAOY cells (AID 1347090); further: series mostly up to about 46 µM; nearly all actives have a fitted effect of over 55% in size
In short: (§1)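 Viability measured as metabolically active cells via CellTiter-Glo luminescence following 48 hours of compound exposure, 11-point dilutions in confirmatory testing. 500-1,000 cells/well plated 5 hours before dosing; controls were DMSO and 2.3 µM bortezomib.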

[8] = qHTS of pediatric cancer cell lines to identify multiple opportunities for drug repurposing: Primary screen for SJ-GBM2 cells (AID 1347091)
In short: as §1

[9] = qHTS of pediatric cancer cell lines to identify multiple opportunities for drug repurposing: Primary screen for A673 cells (AID 1347092); further: nearly all actives have a fitted effect of over 45% in size; further: potency means the concentration at half of the fitted maximal effect
In short: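 Cells are plated, rested 5 h, dosed by pintool, incubated 48 h, then lysed with CellTiter-Glo and read by luminescence. DMSO is the neutral control; bortezomib at 2.3 uM final is the positive control.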

[10] = qHTS of pediatric cancer cell lines to identify multiple opportunities for drug repurposing: Primary screen for SK-N-MC cells (AID 1347093); further: series mostly up to about 46 µM
In short: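 Metabolically active cells were quantified by ATP-dependent luminescence (CellTiter-Glo, 15 min at room temperature) following 48 h treatment. Cells had been plated at 500-1,000 per well and settled for 5 h beforehand.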

[11] = qHTS of pediatric cancer cell lines to identify multiple opportunities for drug repurposing: Primary screen for BT-37 cells (AID 1347094); further: series mostly up to about 57 µM
In short: (§2)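 Cells plated at 500-1,000/well in growth medium, compounds added after 5 h. MIPE tested at 11 points (from 0.78 nM), NPC at 8 points (from 0.59 nM). CellTiter-Glo luminescence after 48 h; concentration-response curves from primary screen.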

[12] = qHTS of pediatric cancer cell lines to identify multiple opportunities for drug repurposing: Primary screen for NB-EBc1 cells (AID 1347095)
In short: as §2

[13] = qHTS of pediatric cancer cell lines to identify multiple opportunities for drug repurposing: Primary screen for U-2 OS cells (AID 1347096); further: nearly all actives have a fitted effect of over 50% in size
In short: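 Viability after 48 h compound treatment at 37C, 500-1,000 cells/well, read as ATP luminescence with CellTiter-Glo. Primary screens used 11-point (MIPE, 0.78 nM-46 µM) or 8-point (NPC, 0.59 nM-46 µM) final concentrations; follow-up screens used 11-point dilutions.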

Measured: Potency

Nucleoprotein (Lymphocytic choriomeningitis virus (strain Armstrong)), sequence (P09992 whole entry, looked up): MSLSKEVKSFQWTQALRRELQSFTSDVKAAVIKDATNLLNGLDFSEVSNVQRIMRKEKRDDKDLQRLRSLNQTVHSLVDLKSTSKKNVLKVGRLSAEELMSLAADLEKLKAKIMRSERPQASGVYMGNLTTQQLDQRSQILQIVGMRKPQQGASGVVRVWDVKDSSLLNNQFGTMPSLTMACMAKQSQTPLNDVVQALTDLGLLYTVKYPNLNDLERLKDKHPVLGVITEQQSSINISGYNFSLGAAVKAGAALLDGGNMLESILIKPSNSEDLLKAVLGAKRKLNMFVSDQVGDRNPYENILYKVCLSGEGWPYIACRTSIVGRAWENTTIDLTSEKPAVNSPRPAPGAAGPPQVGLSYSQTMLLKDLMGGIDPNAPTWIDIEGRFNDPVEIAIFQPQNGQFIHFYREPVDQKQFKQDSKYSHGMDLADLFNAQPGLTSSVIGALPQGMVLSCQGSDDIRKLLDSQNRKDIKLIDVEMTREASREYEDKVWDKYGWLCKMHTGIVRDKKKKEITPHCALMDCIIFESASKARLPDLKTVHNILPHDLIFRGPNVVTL

Cc1ccc(N=CN(C)C=Nc2ccc(C)cc2C)c(C)c1
inactive: [1] | [2] | [3] | [4] | [5] | [6] | [7] | [8] | [9] | [10] | [11] | [12] | [13]

CCC1(CC)C(=O)NC(=O)NC1=O
inactive: [1] | [2] | [3] | [4] | [5] | [6] | [7] | [8] | [9] | [11] | [12]

Nc1ccc(N)cc1
inactive: [1] | [2] | [3] | [4] | [5] | [6] | [7] | [8] | [11] | [13]
active: [9] 21.1 µM

COc1ccc2[nH]cc(CCN(C(C)C)C(C)C)c2c1
inactive: [1] | [2] | [3] | [4] | [5] | [6] | [7] | [8] | [9] | [10] | [11] | [12] | [13]

C[N+]1(C)[C@@H]2CC[C@H]1CC(OC(=O)C(CO)c1ccccc1)C2 (some centres not stated)
inactive: [1] | [2] | [3] | [4] | [5] | [6] | [7] | [8] | [9] | [11] | [12] | [13]

CCN(Cc1ccc(Cl)nc1)/C(=C/[N+](=O)[O-])NC
inactive: [1] | [2] | [3] | [4] | [5] | [6] | [7] | [8] | [9] | [10] | [11] | [12] | [13]

CNC(C)Cc1ccccc1OC (configuration not stated)
inactive: [1] | [2] | [3] | [4] | [5] | [6] | [7] | [8] | [9] | [11] | [12] | [13]

CC(C)=C[C@@H]1[C@@H](C(=O)OCc2coc(Cc3ccccc3)c2)C1(C)C
inactive: [1] | [2] | [3] | [4] | [5] | [6] | [7] | [8] | [9] | [11] | [12] | [13]

COP(=O)(OC)OC=C(Cl)Cl
inactive: [1] | [2] | [3] | [4] | [5] | [6] | [7] | [8] | [9] | [10] | [11] | [12] | [13]

CCC1(c2cccc(O)c2)CCCCN(C)C1 (configuration not stated)
inactive: [1] | [2] | [3] | [4] | [5] | [6] | [7] | [8] | [9] | [10] | [11] | [12] | [13]

COc1cc(C[C@@H](C)N)c(OC)cc1C
inactive: [1] | [2] | [3] | [4] | [5] | [6] | [7] | [8] | [9] | [10] | [13]

CC[C@H]1C[C@H]2[C@@H]3CCC4=CC(=O)CC[C@@H]4[C@H]3CC[C@]2(C)[C@H]1O
inactive: [1] | [2] | [3] | [4] | [5] | [6] | [7] | [8] | [9] | [11] | [12] | [13]

C[C@H]1CNCCc2ccc(Cl)cc21
inactive: [1] | [2] | [3] | [4] | [5] | [6] | [7] | [8] | [9] | [10] | [11] | [12] | [13]

C[C@]12CC[C@H]3[C@@H](CC=C4C[C@@H](O)CC[C@@]43C)[C@@H]1CC[C@@H]2O
inactive: [1] | [2] | [3] | [4] | [5] | [6] | [7] | [8] | [9] | [10] | [11] | [12] | [13]

COP(=S)(OC)Oc1ccc(Sc2ccc(OP(=S)(OC)OC)cc2)cc1
inactive: [1] | [2] | [3] | [4] | [5] | [6] | [7] | [8] | [9] | [10] | [11] | [12] | [13]

C[N+](C)(C)CCOC(=O)C(O)(c1ccccc1)c1ccccc1
inactive: [1] | [2] | [3] | [4] | [5] | [6] | [7] | [8] | [9] | [10] | [11] | [12] | [13]

C[C@@H]1CC[C@H]2[C@@H](C)C(=O)O[C@@H]3O[C@@]4(C)CC[C@@H]1[C@]32OO4
inactive: [1] | [2] | [3] | [4] | [5] | [6] | [7] | [8] | [9] | [11] | [12] | [13]

COc1cc(CC#N)cc(OC)c1OC
inactive: [1] | [2] | [3] | [4] | [5] | [6] | [7] | [8] | [9] | [10] | [11] | [12] | [13]

CCC(=O)O[C@H]1CC[C@H]2[C@@H]3CCC4=CC(=O)CC[C@]4(C)[C@H]3CC[C@]12C
inactive: [1] | [2] | [3] | [4] | [5] | [6] | [7] | [8] | [9] | [11] | [12] | [13]

O=C(O)Cc1ccccc1
inactive: [1] | [2] | [3] | [4] | [5] | [6] | [7] | [8] | [9] | [11] | [12] | [13]
